# Source: PubChem BioAssay (NCI)
# Compounds without any hit were thinned out: in the full panel of roughly 83,000, 20% have a hit.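 A percent growth of 40 corresponds to 60% growth inhibition; 0 means no net growth; -100 means all cells died. Active threshold: below 10.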 Values without a mark were called inactive. Activity calls are given as the source filed them.
# Tests used:
# Assay in all cases: NCI-60 one-dose screen, 48 h (100 = growth as untreated, 0 = no growth, -100 = all killed)
# Conditions in all cases: 10 µM unless noted
# T-47D breast = test system: T-47D breast
# BT-549 breast = test system: BT-549 breast
# MDA-MB-435 melanoma = test system: MDA-MB-435 melanoma
# SW-620 colon = test system: SW-620 colon
# MCF7 breast = test system: MCF7 breast
# HCT-116 colon = test system: HCT-116 colon
# HCC-2998 colon = test system: HCC-2998 colon
# KM12 colon = test system: KM12 colon
Compound,growth (T-47D breast),growth (BT-549 breast),growth (MDA-MB-435 melanoma),growth (SW-620 colon),growth (MCF7 breast),growth (HCT-116 colon),growth (HCC-2998 colon),growth (KM12 colon)
N#Cc1c(-c2ccc(Cl)cc2)nc(NN=Cc2ccco2)nc1N1CCOCC1,23.2%,58.5%,79.4%,82.2%,26.2%,76.2%,74.8%,95%
C=CC(COC(c1ccccc1)(c1ccccc1)c1ccccc1)N(CC)CC (stereo unspecified),54.8%,81.5%,61.2%,51.3%,33.4%,35.9%,63%,54.6%
O=C1/C(=C/c2ccccc2)SC(=S)N1CCc1ccc(O)cc1,54.3%,106%,96.2%,95.6%,112%,95.9%,107%,87.8%
Brc1ccc(-c2csc(Nc3ccccn3)n2)cc1,53.7%,112%,88.5%,103%,34.5%,81.3%,-5.04% (active),86.4%
CSc1nc(NCCO)c(C#N)c(-c2cccc([N+](=O)[O-])c2)n1,94.1%,96.6%,99.8%,101%,91.4%,96.1%,102%,98.3%
CCc1nc(N)nc(N)c1C#CC(C)c1cc(-c2ccnc(C)c2)c2oc(C)nc2c1 (stereo unspecified),9.59% (active),18.2%,19.4%,16.9%,8.57% (active),11.6%,13%,5.92% (active)
FC(F)(F)c1[nH]ncc1-c1nc2ccc3n[nH]c(C#Cc4cccnc4)c3c2c2c1CCCC2,48.8%,10.3%,47.8%,19.2%,33.9%,9.04% (active),50.4%,22.7%
Cn1cc(-c2nonc2-c2cn(C)c3ccc(F)cc23)c2cc(F)ccc21,64.7%,68.6%,-4.48% (active),22.2%,27.9%,28.2%,73%,33%
C=C(C)[C@@H]1CC[C@]2(C(=O)OC)CC[C@]3(C)[C@H](CC[C@@H]4[C@@]5(C)C/C(=C/c6ccc(OC)cc6)C(=O)C(C)(C)[C@@H]5CC[C@]43C)[C@@H]12,101%,96.6%,72.1%,62.5%,49.1%,41.8%,92.4%,94.3%
Cc1cc(N2CCN(c3ccnc4cc(Cl)ccc34)CC2)nc(NC2CCCCC2)n1,7.8% (active),51.9%,-6.47% (active),14.9%,12.8%,3.19% (active),18.2%,30.1%
CC1=C[C@H]2c3c(c(O)c(O)c4oc5ccccc5c(=O)c34)[C@H](c3cc(O)c(O)c4oc5ccccc5c(=O)c34)[C@H]2C(C)(C)C1,9.72% (active),-15.3% (active),-36% (active),11.9%,9.6% (active),-84.8% (active),11.6%,-1.27% (active)
COC(=O)c1ccc(Cn2cnc3c(N)ncnc32)cc1,106%,119%,123%,109%,98.3%,104%,105%,117%
COc1ccc(S(=O)(=O)N2CCN(C)CC2)cc1NC(=O)c1[nH]c(C)c2c1CCCCC2=O,44.1%,90.4%,42.1%,70.7%,30%,53.5%,64.4%,64.7%
COc1ccc(SC2c3ccc(C)cc3Oc3nc(N)c(C#N)c(N)c32)cc1 (stereo unspecified),-34.5% (active),-72.9% (active),-69.6% (active),-65.2% (active),-48.6% (active),-64.4% (active),-78.9% (active),3.92% (active)
CC(C)(C)c1cc(/C=N\NC(=O)/C=C/C=C/c2ccc3c(c2)OCO3)c(O)c(C(C)(C)C)c1,35%,92.9%,86.4%,74.6%,61.3%,87.7%,89.2%,75.1%
O=C(COc1ccc(/C=C2\COc3ccccc3C2=O)cc1)Nc1nccs1,90%,2.68% (active),105%,69.1%,15%,38.1%,168%,43.3%

Compound,growth (T-47D breast),growth (BT-549 breast),growth (MDA-MB-435 melanoma),growth (SW-620 colon),growth (MCF7 breast),growth (HCT-116 colon),growth (HCC-2998 colon),growth (KM12 colon)
Cc1cc(N[C@@H]2CCC[C@H](Nc3ccnc4cc(Cl)ccc34)C2)nc(N2CCCCCC2)n1,-41.8% (active),-87.9% (active),-91.7% (active),-76.5% (active),-63.1% (active),-88.6% (active),-83.7% (active),-39% (active)
CCN1CCC2(CC1)NC(=O)c1c(c3ccc(Cl)c(Cl)c3n1C)C2C#N (stereo unspecified),75%,37.2%,-59.9% (active),37.6%,35%,14%,-5.34% (active),41.2%
Clc1ccc2c(NCCCCNc3nc(N4CCOCC4)nc4ccccc34)ccnc2c1,8.21% (active),107%,14.1%,14.9%,33.3%,-7.74% (active),58.3%,33.4%
O=C(COc1cccc(/C=C2\CSc3ccccc3C2=O)c1)Nc1nccs1,68.9%,-92.9% (active),20.8%,-74.1% (active),-0.12% (active),-21% (active),100%,-39.7% (active)
CCCCN1CCCn2c1nc1c2c(=O)n(CCC)c(=O)n1CCC,101%,98.1%,102%,96%,100%,98.3%,104%,100%
COc1ccc(/C=C/C(=O)c2ccc(O)c(CN3CCN(c4cc5c(cc4F)c(=O)c(C(=O)O)cn5C4CC4)CC3)c2)cc1,37.6%,17.7%,28.3%,17.5%,8.68% (active),9.41% (active),43.5%,24.8%
O=C1C=CC(=O)N1c1ccc2c(c1)Cc1cc(F)ccc1-2,103%,105%,102%,98.1%,90.2%,94.3%,93.3%,102%
O=c1cc(/C(=C2/C=CC=N2)c2ccc[nH]2)c2cc(Cl)ccc2o1,32%,52.1%,9.82% (active),34.8%,70.9%,44.2%,89.7%,38.9%
CN(CCCCCl)P(=O)(OCc1ccc([N+](=O)[O-])o1)C(F)(F)c1ccc(CC(=O)NC[C@@H](O)/C=C\[C@@H](O)[C@H](CO)Cc2ccccc2)cc1 (stereo partly specified),75.5%,90.7%,65.4%,87.7%,59.9%,93.3%,105%,85.5%
COc1cc2nc(N3CCCC3)nc(Nc3ccccc3)c2cc1OC,-49.1% (active),-70.9% (active),-61.4% (active),-20.4% (active),-71.6% (active),-79.4% (active),-51.2% (active),33%
Cc1ccccc1COc1ccc(-c2onc(C)c2-c2ccc(Cl)cc2)cc1,61.1%,66.2%,-1.01% (active),31.7%,31.7%,34%,86.6%,54.3%
FC(F)(F)Oc1ccc2nc3nc4ccc[nH]c4cc3c2c1,41.3%,84.4%,89.2%,86.8%,16.8%,81.4%,96.8%,72.8%
CCN(CC)c1ccc(/C=N\NC(=O)/C=C/C=C/c2ccc3c(c2)OCO3)c(O)c1,26.3%,51.8%,48.9%,32.3%,19.5%,7.86% (active),54%,30.2%
Nc1n[nH]c2cc(F)c([C@@H]3Nc4ccc5[nH]ncc5c4[C@H]4C5CCC(C5)[C@@H]34)cc12 (stereo partly specified),97.6%,-7.74% (active),-15.3% (active),21.7%,16.3%,-29.3% (active),15.9%,1.62% (active)
COc1ccc(-c2nc3ccc(-c4nc5ccc(N6CCN(c7ccccc7)CC6)cc5[nH]4)cc3[nH]2)cc1OC,-36.4% (active),52.9%,-3.15% (active),-32.7% (active),-85.3% (active),-100% (active),-53.6% (active),4.37% (active)
O=S(=O)(Nc1ccc(OC(F)F)cc1)c1ccc(-c2cnc(C3CC3)o2)cc1,48.3%,63.4%,8.1% (active),35.2%,39.1%,65.4%,80.5%,74.1%
